# LEDGF integ inh: blocks HIV-1 LEDGF/p75-dependent DNA integration | TR-FRET IN-LEDGF/p75 DNA integration, Eu/Cy5 | inhibition, % at 3.7 µM | hit rate 0.64% among 370,000;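 active means inhibition above the screen-wide mean plus 3 SD, cut at about 13% in these data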;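 further: signal is the Cy5 over europium emission ratio at 671 and 618 nm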
# rCAG binder: molecules binding r(CAG) RNA repeats; r(CAG) RNA repeat, TO-PRO-1 dye displacement fluorescence; inhibition, % at 3 µM; hit rate 1.3% among 370,000;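 active means inhibition above the plate cutoff, the mean of all test compounds on that plate plus 3 SD, cut at about 35% in these data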;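 further: higher means more dye released from RNA so lower well fluorescence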
# UHRF1 MBD2 ctr: UHRF1 methyl-DNA binding inhibition. Q96T88. UHRF1 binding to methylated oligo, TR-FRET. inhibition, % at 4.4 µM. hit rate 0.75% among 370,000. AID 687016; in the data active means inhibition above about 21%;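 further: UHRF1 SRA domain binding a hemimethylated CpG hairpin DNA probe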
# Target sequence (Q96T88 whole entry, looked up, the tested form may be a part): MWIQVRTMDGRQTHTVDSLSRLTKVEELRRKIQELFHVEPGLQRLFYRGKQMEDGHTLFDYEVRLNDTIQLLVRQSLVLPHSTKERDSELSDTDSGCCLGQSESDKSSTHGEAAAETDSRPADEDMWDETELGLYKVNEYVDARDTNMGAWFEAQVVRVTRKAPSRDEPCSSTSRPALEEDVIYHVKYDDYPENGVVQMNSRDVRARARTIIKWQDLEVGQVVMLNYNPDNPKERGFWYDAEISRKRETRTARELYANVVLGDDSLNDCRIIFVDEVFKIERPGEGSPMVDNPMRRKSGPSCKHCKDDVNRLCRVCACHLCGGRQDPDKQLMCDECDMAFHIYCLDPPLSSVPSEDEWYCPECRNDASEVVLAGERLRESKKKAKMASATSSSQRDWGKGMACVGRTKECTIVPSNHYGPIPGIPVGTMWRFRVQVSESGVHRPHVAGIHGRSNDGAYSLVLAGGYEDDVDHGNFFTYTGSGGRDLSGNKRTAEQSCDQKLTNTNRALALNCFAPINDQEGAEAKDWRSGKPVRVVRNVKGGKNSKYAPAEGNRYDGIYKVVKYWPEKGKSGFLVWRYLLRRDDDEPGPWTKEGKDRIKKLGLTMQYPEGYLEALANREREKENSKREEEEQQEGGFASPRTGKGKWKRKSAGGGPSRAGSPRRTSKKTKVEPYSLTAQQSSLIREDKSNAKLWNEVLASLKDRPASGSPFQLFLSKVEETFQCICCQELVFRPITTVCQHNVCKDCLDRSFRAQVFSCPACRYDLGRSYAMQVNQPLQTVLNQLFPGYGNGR
# MBD2 inh: inhibitors of human MBD2 binding to methylated oligonucleotide; TR-FRET; inhibition, % at 4.4 µM; hit rate 0.31% among 370,000; AID 686964; in the data active means inhibition above about 13%
# ABHD5 PLIN5 PPI: inhibitors of human ABHD5-perilipin-5 interaction; hit rate 0.78% among 360,000; inhibition, % at 4 µM; Split G. princeps luciferase complementation, luminescence, 4 h; Q00G26+Q8WTS1;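 active means inhibition above the mean inhibition across every tested compound plus 3 SD, cut at about 22% in these data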
# PRMT1 FP inh: PRMT1 (human) inhibition, primary screen. Q99873. recombinant PRMT1, activity-based probe fluorescence polarization. inhibition, % at 2.79 µM. hit rate 1.3% among 370,000;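 active means inhibition above about 21% made by adding two undisclosed values, limit read from the data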
# Hits are given with their value; n = inactive; x = not tested or not shown. Compounds with a hit are over-represented: about 4.1% of the library has one in this group of screens.
SMILES,LEDGF integ inh,rCAG binder,UHRF1 MBD2 ctr,MBD2 inh,ABHD5 PLIN5 PPI,PRMT1 FP inh
CCC(=O)N(CC)C1=C(O)c2ccccc2C(=O)C1=O,n,n,n,n,n,53
COC(=O)CS(=O)(=O)c1nnc([C@H](Cc2ccccc2)NC(=O)OC(C)(C)C)o1,n,n,n,n,56,n
C#CCOCCOCCOCCNc1nc(N2CCN(C(=O)CCCCCCCCCCNC(=O)[C@H](CCCCN)n3cc(CCO)nn3)CC2)nc(N2CCN(C(=O)CCCCCCCCCCNC(=O)[C@H](CCCN=C(N)N)n3cc(C[C@@H](C)CC)nn3)CC2)n1,x,x,x,x,49.7,x
O=C(c1cccc(Br)c1)N1CCC(Oc2cccnc2)CC1,n,n,n,n,x,n
CCC(C)(C)n1nnnc1CN1CCN(c2ccc(OC)cc2)CC1,n,n,22,n,n,n
COC(=O)c1ccc2nc(-c3cccc(Cl)c3)c(Cc3ccsc3)n2c1,n,n,22,n,n,n
CCOC(=O)CNC(=O)CSc1nnc(-c2ccccc2)n1CC,n,n,n,n,x,n
COC(=O)CCc1sc(Nc2ccccc2)nc1-c1ccc(OC)cc1,n,n,36.6,n,n,n
COc1cccc(-c2sc3ccc(OC)cc3c2-c2ccc(OCCN(C)C)cc2)c1,n,n,n,n,n,n
COc1cc(CC2COC(c3ccc(O)c(OC)c3)C2COC(C)=O)ccc1O (configuration not stated),14.3,n,n,n,n,n
CCOC(=O)/C=C(\C)Sc1cc(O)c2ccccc2c1O,29,n,n,n,n,84
O=C(CN1CCN(Cc2ccccc2)CC1)N/N=C\c1ccccc1[N+](=O)[O-],n,n,n,n,x,n
CCCCOCCCNC(=O)C[C@@H]1C(=O)N(Cc2ccc(OC)cc2)/C2=C/CCCCC[C@@]21C(=O)OCC,n,n,n,n,x,n
Cc1ccccc1NC(=O)/C=C/c1ccc([N+](=O)[O-])s1,x,x,x,x,29,x
CC1=C(C(=O)N2CCOCC2)CC(CC(=O)NC2CCCCC2)C(=O)N1Cc1ccccc1 (configuration not stated),n,n,22,n,n,n
CN(C)CCCN(C(=O)c1ccc(S(=O)(=O)N2CCc3ccccc32)cc1)c1nc2ccc(F)cc2s1,n,n,n,n,n,23
N#Cc1c(-c2ccco2)ccn(Cc2cccc(F)c2)c1=O,n,n,22.8,n,n,n
Cc1ccccc1NC(=O)[C@H]1CC(=O)O[C@@H]1c1ccccc1,n,n,n,n,x,n
Cc1ccc(Cc2c(-c3ccc(C#N)cc3)nc3ccc(C)cn23)cc1,n,n,n,n,x,n
O=C(COc1ccc(/C=C\[N+](=O)[O-])cc1)N1CCOCC1,n,n,n,n,n,n
O=C(Nc1c(-c2ccccc2)[nH][nH]c1=O)c1ccco1,n,n,63,n,n,n
CCOC(=O)C1CCCN(C2=C(NS(=O)(=O)c3ccc(Br)cc3)C(=O)c3ccccc3C2=O)C1 (configuration not stated),22,n,n,n,n,n
Clc1ccc(Nc2ccc(NCc3ccccc3)nn2)cc1,n,n,n,n,n,n
CC1(C)CC(=O)C=C(NC2CCCCC2)C1,n,n,n,n,n,n
CCOc1cc(NCCN2CCOCC2)c([N+](=O)[O-])cc1OCC,n,n,24,n,n,n
SMILES,LEDGF integ inh,rCAG binder,UHRF1 MBD2 ctr,MBD2 inh,ABHD5 PLIN5 PPI,PRMT1 FP inh
CC1=C(C(=O)N(C)C)CC(CC(=O)NCCN2CCOCC2)C(=O)N1CCCN1CCCC1=O (configuration not stated),n,n,21.6,n,n,n
O=C(O)/C=C/C(=O)Nc1c(F)cccc1F,n,n,n,n,n,22.1
CC(=O)N1CCN(C(=O)c2ccc(CNC(=O)c3cccc(Br)c3)cc2)CC1,n,n,n,n,x,n
COc1ccccc1NC(=S)OC1CCC12CCC(c1ccccc1)CC2 (configuration not stated),n,n,n,n,x,n
O=C(O)CSCC(=O)Nc1ccc(-c2nc3ccccc3s2)cc1,n,39,n,n,n,36
Cn1c(=O)c(Nc2ccc(Cl)cc2)c2c3c(cccc31)C(=O)c1ccccc1-2,n,n,n,n,x,92.6
O=S(=O)(Nc1c(S(=O)(=O)c2ccccc2)c2nc3ccccc3nc2n1C1CCCCC1)c1ccccc1,33.2,n,n,n,n,n
C#CCOCCOCCOCCNc1nc(N2CCN(C(=O)CCCCCCCCCCNC(=O)[C@H](CCCCN)n3cc(CCO)nn3)CC2)nc(N2CCN(C(=O)CCCCCCCCCCNC(=O)[C@H](CCCCN)n3cc(CCO)nn3)CC2)n1,x,x,x,x,29.3,x
O=C(CNc1ccc2ccccc2c1)N/N=C/c1ccccn1,n,n,n,n,n,n
Cc1[nH]nc2c1C(c1ccc3c(c1)OCO3)N(Cc1ccccc1)C2=O (configuration not stated),n,n,n,n,x,n
N#Cc1ccc(-c2nc3ccc(Br)cn3c2Cc2ccccc2)cc1,n,n,22.2,n,n,n
COc1cc(C2C(C#N)=C(N)OC3=C2C(=O)CCC3)c([N+](=O)[O-])cc1OC (configuration not stated),13,n,n,n,n,21
COc1ccc(N2CCN(CC(=O)c3ccccc3)CC2)cc1,n,n,n,n,n,n
c1ccc(CN2CCCC3(CCCN(Cc4nc(CC5CC5)no4)C3)C2)cc1 (configuration not stated),n,n,n,n,n,n
COc1ccc(NCC(=O)Nc2cccc(S(=O)(=O)N3CCCC3)c2)cc1Cl,n,n,26,n,n,n
Cc1ccc(S(=O)(=O)N2CCCCC2)cc1C(=O)OCC(=O)NC(=O)NC12CC3CC(CC(C3)C1)C2,n,n,45,n,n,n
CCCN(C(=O)CSc1nnnn1C)C1CCS(=O)(=O)C1 (configuration not stated),n,n,21.9,n,n,n
C#CCOCCOCCOCCNc1nc(N2CCOCC2)nc(N2CCN(C(=O)CCCCCCCCCCNC(=O)[C@H](CO)n3cc(CCCCCN)nn3)CC2)n1,n,n,n,n,n,n
CCCCOCC1CN(CCCC)S(=O)(=O)c2c(cccc2N2CCCCC2)O1 (configuration not stated),n,n,n,n,x,n
O=C(NC1CC1c1ccccc1)N1CCC(c2nc3ccc(Cl)cc3[nH]2)CC1 (configuration not stated),n,n,n,n,x,n
COc1ccc(/C=C/C(=O)Nc2ccc(S(=O)(=O)Nc3cc(C)nc(C)n3)cc2)cc1OC,n,n,n,n,n,n
O=C(Cn1c2[n+](c3ccc(C(F)(F)F)cc31)CCCCC2)Nc1ccc(Br)cc1,x,x,x,x,96,x
Fc1ccc(C2=CSC3=NCCN23)cc1,n,n,n,n,n,n
CCCCc1c(Cc2cccc(F)c2)ncn1CCc1ccccc1OC,n,n,21,n,n,n
COc1cc(NC(=O)CNc2cccc(S(=O)(=O)N3CCCC3)c2)cc(OC)c1,n,n,n,n,n,n
COc1cc(/C=N\NC(=O)C2COc3ccccc3O2)cc(OC)c1O (configuration not stated),n,n,n,n,n,n
COc1ccc(S[C@]2(C(=O)N3CCOCC3)CC(=O)N[C@@H]2c2ccc(OC)cc2)cc1,n,n,n,n,x,n
CN(CCc1ccccc1)C(=O)c1cccc(NC(=O)Cc2cccc(NC(=O)C3CCN(C(=O)C4CC4)CC3)c2)c1,n,n,96,n,n,n
Cc1cccc(OC(=O)Nc2ccc(C(=O)O)c(O)c2)c1,n,n,n,n,n,n
